Measurements from PubChem BioAssay (NCATS).
Records with an inconclusive call do not appear. Calls of active or inactive are those of the source. The call rests on the fitted dose curve; in most records, active means well fitted curve in the direction sought with a large enough effect; inconclusive means small, poorly fitted or top-dose-only effect, or another doubt; inactive means no such curve, though single readings can be large or run the other way.

Experiment: qHTS Assay for Identifying Gametocytocidal Compounds (AID 743244);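 further: actives lower the fluorescent signal which means gametocytes are killed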
Details: P. falciparum 3D7 stage III-V gametocytes, alamarBlue, 72 h; max response: hits give low values
In short: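 Viability read-out was resazurin reduction (alamarBlue, 24 h) measured at Ex 525/Em 598 nm. Beforehand, late-stage (III-V) 3D7 P. falciparum gametocytes at 20,000 cells/well were incubated with compound 72 h at 37C under 5% CO2.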
On the % scale 0 is the no-effect control and ±100 the full control effect.

SMILES	max response
Cc1c(Cn2ccnc2)c2ccccc2n1CCC(=O)O	-9.07% (inactive)
CC[C@]12CCCN3CCc4c(n(c5ccccc45)[C@@](O)(C(=O)OC)C1)[C@@H]32	13.2% (inactive)
O=c1[nH]c(=O)c2ccccc2o1	-4.26% (inactive)
CCN(CC)CCc1nc(-c2ccccc2)no1	1.91% (inactive)
CN[C@@H]1[C@H](O)[C@H](NC)[C@H]2O[C@@]3(O)C(=O)C[C@@H](C)O[C@H]3O[C@@H]2[C@H]1O	2.93% (inactive)
